The whole screen tested about 47,000 compounds, of which about 2,500 (5.3%) were called active. Only a selection was taken, and actives are over-represented in it overall. A number with no mark means an inactive call. No stated cut-off is given here; in the data, active means inhibition above about 30%; inactive means the rest.
The molecules below were run against Ubiquitin carboxyl-terminal hydrolase 30 (Homo sapiens) (UniProt Q70CQ3) (assay: blocks human USP30 ubiquitin-rhodamine cleavage (AID 1645860)). Conditions: purified USP30, Ub-rhodamine cleavage fluorescence; at 25 µM; active compounds read high.
Chain of Ubiquitin carboxyl-terminal hydrolase 30 (Homo sapiens) (Q70CQ3 whole entry, looked up): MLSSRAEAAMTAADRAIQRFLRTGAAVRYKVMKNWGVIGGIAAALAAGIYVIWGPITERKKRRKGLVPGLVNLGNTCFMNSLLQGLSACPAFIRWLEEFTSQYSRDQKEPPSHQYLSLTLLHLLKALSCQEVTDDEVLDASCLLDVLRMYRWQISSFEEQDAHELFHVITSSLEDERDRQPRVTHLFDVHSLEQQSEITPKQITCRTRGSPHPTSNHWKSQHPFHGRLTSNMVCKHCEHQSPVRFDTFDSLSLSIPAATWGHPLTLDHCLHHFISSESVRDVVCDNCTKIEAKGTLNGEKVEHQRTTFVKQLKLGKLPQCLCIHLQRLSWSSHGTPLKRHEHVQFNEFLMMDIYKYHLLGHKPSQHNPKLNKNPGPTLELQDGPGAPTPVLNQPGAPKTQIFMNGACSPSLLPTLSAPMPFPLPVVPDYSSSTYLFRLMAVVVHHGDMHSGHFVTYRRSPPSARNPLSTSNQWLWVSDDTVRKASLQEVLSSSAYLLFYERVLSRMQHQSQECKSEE

Q: For `O=C(NCC(=O)N1CCCc2ccccc21)c1cccc2[nH]ccc12`, which inhibition is on record?
A: 5.02%

Q: Which inhibition does the source give for `O=C(NCc1ccc2c(c1)OCO2)c1cc2c(s1)CS(=O)(=O)C2` here?
A: 34.4% (active)

Q: How did the inhibition turn out when `COc1cccc(C(=O)N[C@@H]2C[C@@H](Oc3ccccc3)[C@H](O)[C@H]2O)c1` was run?
A: 26.7%

Q: Which inhibition does the source give for `COc1ccccc1N(CC(=O)NCc1cccnc1)S(=O)(=O)c1ccc(C)cc1` here?
A: -6.24%

Q: With `Cc1sc(NC(=O)c2ccc(S(=O)(=O)N(C)CC3CCCO3)cc2)c(C(N)=O)c1C` (configuration not stated) as the molecule, how does the inhibition read?
A: -70.8%

Q: With `Cc1nn(-c2ccccc2)c2c1c(C)c(CCC(=O)N1CCN(c3ccc(F)cc3)CC1)c(=O)n2C` as the molecule, how does the inhibition read?
A: -7.59%

Q: Which inhibition does the source give for `c1ccc(-c2ccc(NCc3ccc4c(c3)OCO4)nn2)cc1` here?
A: 33.6% (active)

Q: `CC1CCCN(C(=O)c2cc(S(=O)(=O)N3CCCCC3)ccc2Cl)C1` (configuration not stated) was tested. Which inhibition did it give?
A: 8.5%

Q: How did the inhibition turn out when `Cc1nn(-c2cccc(F)c2)c2c1C(C(=O)c1cc3ccccc3o1)CC(=O)N2` (configuration not stated) was run?
A: 2.53%

Q: `Cc1cccc(CC(=O)Nc2c(C)nc3ccccn3c2=O)c1` was tested. Which inhibition did it give?
A: 7.29%

Q: With `O=C1COc2ccccc2N1Cc1noc(-c2ccccc2)n1` as the molecule, how does the inhibition read?
A: 11.5%

Q: `COc1ccc(NC(=O)CSc2cn(CC(=O)N3CCCC3)c3ccccc23)cc1` was tested. Which inhibition did it give?
A: 18.7%

Q: With `Cc1ccc(CNC(=O)c2ccc(-c3cncnc3)nc2)cc1C` as the molecule, how does the inhibition read?
A: -42.8%

Q: With `CCCCOc1ccc(C(=O)Nc2ccc3c(c2)CCC(=O)N3CCC)cc1` as the molecule, how does the inhibition read?
A: 46.1% (active)

Q: With `O=C(Cc1ccc(F)cc1)Nc1ccccc1Cc1ccccc1` as the molecule, how does the inhibition read?
A: 27.2%

Q: With `O=C(COc1ccccc1Cl)NCC(c1ccco1)N1CCOCC1` (configuration not stated) as the molecule, how does the inhibition read?
A: -52.2%

Q: For `COc1cccc(CNC(=O)C2(C)Oc3cccnc3N(C)C2=O)c1` (configuration not stated), which inhibition is on record?
A: -5.25%

Q: `CCCCCCSc1ncnc2c1sc1nc(-c3ccccc3)c3c(c12)CC(C)(C)OC3` was tested. Which inhibition did it give?
A: -3.25%

Q: With `CCOC(=O)C1CCCN(c2cc3n(c(=O)n2)CCc2cc(OC)c(OC)cc2-3)C1` (configuration not stated) as the molecule, how does the inhibition read?
A: -59.6%

Q: How did the inhibition turn out when `CCn1c2ccccc2n2c(S(=O)(=O)Cc3ccccc3)nnc12` was run?
A: 5.02%

Q: Which inhibition does the source give for `COc1cc(Cl)ccc1-c1nc(-c2cccc(C(=O)N3CCCC3)c2)no1` here?
A: 16.1%

Q: Which inhibition does the source give for `CC(C)Cc1cc(C(=O)N2CCOC(c3nccnc3N)C2)n(C)n1` (configuration not stated) here?
A: 10.1%

Q: How did the inhibition turn out when `O=C(c1ccccc1)N1CCC(c2nc3c(nnn3Cc3c(Cl)cccc3Cl)c(=O)[nH]2)CC1` was run?
A: -14.3%

Q: `CSc1cccc(NC(=O)CCc2ccc3nc[nH]c3c2)c1` was tested. Which inhibition did it give?
A: -0.451%

Q: How did the inhibition turn out when `CCN1C(=O)c2c(C(=O)NC3CC3)ncn2CC1(C)C(=O)NC1CCCC1` (configuration not stated) was run?
A: 9.61%

Q: How did the inhibition turn out when `CNC(=O)NC1CCN(c2nc3cccnc3n(Cc3ccc(C)cc3)c2=O)CC1` was run?
A: -0.331%

Q: With `CC(=O)N1C[C@H]2C3(CCN(C(=O)c4ccccc4)CC3)CC[C@@]2(C(=O)N(C)C)C1` as the molecule, how does the inhibition read?
A: 25.8%

Q: `COc1cccc(C2C(C(=O)Nc3ccccc3C)=C(C)Nc3ncnn32)c1OCc1ccccc1` (configuration not stated) was tested. Which inhibition did it give?
A: -8.1%

Q: Which inhibition does the source give for `Cc1cnc(NC(=O)Cn2cnc3c2c(=O)n(C)c(=O)n3C)s1` here?
A: 30.8% (active)

Q: With `Cc1nc(-c2cnccn2)n(CC(=O)Nc2ccc(F)cc2)c(=O)c1C` as the molecule, how does the inhibition read?
A: 2.83%

Q: Which inhibition does the source give for `O=C(Nc1ccc(Oc2ccccc2F)cc1)C1CCN(Cc2cccc(O)c2)CC1` here?
A: 23%

Q: `Cc1ccc(NC(=O)CCC(=O)N(c2ccccc2)c2ccccc2)cc1Cl` was tested. Which inhibition did it give?
A: 17.2%

Q: With `O=C(Nc1ccc2sc(NC(=O)C3CCCCC3)nc2c1)NC1CCCC1` as the molecule, how does the inhibition read?
A: 0.0388%

Q: Which inhibition does the source give for `COc1ccc(SCc2nc(N)nc(Nc3ccccc3)n2)cc1` here?
A: -33%

Q: Which inhibition does the source give for `COc1ccccc1OCc1nc(C)c(C(C)=O)s1` here?
A: 6.92%

Q: How did the inhibition turn out when `COc1ccc(CCC(=O)Nc2ccc3nc(N4CCOCC4)cc(C)c3c2)cc1` was run?
A: -2.1%

Q: With `Cc1cccc(NC(=O)c2cccn2Cc2noc(C3CC3)n2)n1` as the molecule, how does the inhibition read?
A: -19.2%

Q: Which inhibition does the source give for `CC(C)Cc1nc2sc3c(N(CCO)Cc4ccccc4)ncnc3c2c2c1COC(C)(C)C2` here?
A: 34.9% (active)

Q: With `Cc1ccc(C(=O)N2CCC3(CC2)CCN(c2cnn(C)c2)C3=O)cc1` as the molecule, how does the inhibition read?
A: 17.1%

Q: For `O=C(Nc1cc(=O)[nH]c2nc(CCc3ccccc3)nn12)c1ccc(F)cc1`, which inhibition is on record?
A: -74.9%

Q: How did the inhibition turn out when `O=C(Nc1nnc(-c2cccc([N+](=O)[O-])c2)o1)C1CCN(S(=O)(=O)c2ccc3c(c2)CCC3)CC1` was run?
A: 40.6% (active)

Q: With `CC(=O)c1cccc(NC(=O)c2cccc(-c3nc(-c4ccccc4)no3)c2)c1` as the molecule, how does the inhibition read?
A: -9.31%

Q: With `CCN1CCCCC12Cc1ccccc1CN(S(C)(=O)=O)C2` (configuration not stated) as the molecule, how does the inhibition read?
A: 1.88%

Q: For `O=C(NCc1cccnc1-c1ccc(F)cc1)C1CCC1`, which inhibition is on record?
A: 21.3%

Q: Which inhibition does the source give for `O=C(CSc1nccn1C1CCCCC1)Nc1ccccc1F` here?
A: 24.6%

Q: For `O=C(Nc1cc(C(F)(F)F)ccc1-n1cnc2ccccc21)c1ccc(S(=O)(=O)N2CCCCC2)cc1`, which inhibition is on record?
A: 32.6% (active)

Q: For `COc1ccc(CNC(=O)c2ccccc2-c2ncc(-c3ccccc3)o2)cc1`, which inhibition is on record?
A: -5.92%

Q: How did the inhibition turn out when `Cc1ccc(S(=O)(=O)N(CC(=O)NC(C)c2ccccc2)Cc2ccccc2F)cc1` (configuration not stated) was run?
A: 32.6% (active)

Q: `CC(C)(C)c1ccc(Oc2ccc(NC(=O)c3ccc4c(c3)CCO4)cn2)cc1` was tested. Which inhibition did it give?
A: 34.9% (active)

Q: For `Cc1ccc(CNC(=O)c2ccc(-c3cccnc3)nc2)cc1`, which inhibition is on record?
A: 18.3%

Q: How did the inhibition turn out when `Cc1cncc(C2CCCN(C(=O)CCc3cc(Cl)no3)C2)n1` (configuration not stated) was run?
A: -18.4%

Q: `COc1ccc(CC(=O)Nc2cnc(-c3ccccc3)nc2)cc1` was tested. Which inhibition did it give?
A: -102%

Q: `Cc1nc(-c2cccc(NC(=O)C3CCN(c4ccccc4)C3=O)c2)no1` (configuration not stated) was tested. Which inhibition did it give?
A: 42.5% (active)

Q: With `Cc1nc2nc(NCc3ccccc3)[nH]n2c(=O)c1CCC(=O)N1CCC(C)CC1` as the molecule, how does the inhibition read?
A: 0.108%

Q: Which inhibition does the source give for `Cc1cccc(NS(=O)(=O)c2ccc3nnc(C)n3c2)c1` here?
A: -4.01%

Q: Which inhibition does the source give for `O=C(c1cc2occc2c(Nc2ccc(F)cc2)n1)N1CCN(C(=O)c2ccco2)CC1` here?
A: 32.6% (active)

Q: How did the inhibition turn out when `O=C(N[C@@H]1C[C@@H](Oc2cccc(F)c2)[C@H](O)[C@H]1N1CCCC1)C1CCOCC1` was run?
A: -0.94%

Source: PubChem BioAssay AID1645860 (Buhrlage Lab, Dana-Farber Cancer Institute and Novartis …, 2021)
